The values that follow come from PubChem BioAssay.

Each structure is given as a SMILES string. The source made the active and inactive calls.

The subject of test [1] is Plasmodium falciparum Sir2 (PF13_0152, Sir2A). Kind of test: Plasmodium falciparum Sir2A binding compounds – biochemical, small-molecule microarray, 635 nm fluorescence, primary screen (AID 1098).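 Also: score merges spot fluorescence intensity with its signal-to-noise ratio.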 Particulars: fluorescence 635 nm, higher = more signal.
A short description of test [2]: probe aDKK1 binding to arrayed compounds – biochemical, biotinylated probe, 635/667 nm fluorescence, primary screen (AID 1099).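 Also: score merges 667nm spot fluorescence with signal to noise across triplicate slides.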 Particulars: small-molecule microarray, higher = more signal.
Test [3] can be described thus: probe aCHRDL2 binding to arrayed compounds – biochemical, biotinylated probe, 635/667 nm fluorescence, primary screen (AID 1100). Particulars: small-molecule microarray, higher = more signal.
A short description of test [4]: change in splice reporter luminescence, either direction, cell-based, HEK293, spliceosome inhibition project, primary screen (AID 1101).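 Also: HEK293 cells carrying a splicing-competent luciferase reporter gene; test concentration not given here.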 Particulars: HEK293 splicing luciferase reporter, 24 h, higher = more signal, called active from +8 up or from −8 down. On the technique in general: Reporter assays use an easily measured gene product as a stand-in for the process of interest.

Test [5] concerns the target Fibroblast growth factor 10 (Homo sapiens) (UniProt O15520). Nature of the test: compounds binding fibroblast growth factor 10 – biochemical, small-molecule microarray, 635 nm fluorescence, primary screen (AID 1102). To be noted: FGF10 binding, fluorescence 635 nm, higher = more signal.
Test [6] concerns glycogen synthase kinase-3 (GSK3A per assay name; protocol says GSK3B). Kind of test: compounds binding glycogen synthase kinase-3 – biochemical, small-molecule microarray, 635 nm fluorescence, GSK3A, primary screen (AID 1103). Also: the record names both GSK3A and GSK3B. Particulars: fluorescence 635 nm, higher = more signal.
Test [7] has as its target Epidermal growth factor receptor (Homo sapiens) (UniProt P00533). Nature of the test: compounds binding epidermal growth factor receptor – biochemical, small-molecule microarray, 635 nm fluorescence, primary screen (AID 1104).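 Also: score merges 667 nm emission intensity with spot signal to noise over triplicate slides.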 Particulars: EGFR binding, higher = more signal.
For test [8], the target named is Follistatin-related protein 3 (Homo sapiens) (UniProt O95633). Kind of test: compounds binding follistatin-related protein 3 – biochemical, small-molecule microarray, 635 nm fluorescence, primary screen (AID 1105).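 Also: score merges emission near 667 nm and signal to noise per printed spot across three slides.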 Particulars: FSTL3 binding, higher = more signal.
Follistatin-related protein 3 (Homo sapiens), sequence (O95633 whole entry, looked up): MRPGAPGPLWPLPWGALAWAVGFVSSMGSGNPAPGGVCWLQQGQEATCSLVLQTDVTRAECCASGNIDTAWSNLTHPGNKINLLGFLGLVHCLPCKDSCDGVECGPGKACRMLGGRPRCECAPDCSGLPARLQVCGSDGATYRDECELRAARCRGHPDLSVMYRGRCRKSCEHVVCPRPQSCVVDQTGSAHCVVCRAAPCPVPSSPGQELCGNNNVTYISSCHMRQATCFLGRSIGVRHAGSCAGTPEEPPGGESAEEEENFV
The target in test [9] is Dickkopf-related protein 1 (Homo sapiens) (UniProt O94907). Nature of the test: small molecules binding DKK1 protein – biochemical, small-molecule microarray, 635 nm fluorescence scan, primary screen (AID 1106).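 Also: score merges emission near 667 nm with signal to noise over three replicate slides.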 Particulars: higher = more signal.
Dickkopf-related protein 1 (Homo sapiens), sequence (O94907 whole entry, looked up): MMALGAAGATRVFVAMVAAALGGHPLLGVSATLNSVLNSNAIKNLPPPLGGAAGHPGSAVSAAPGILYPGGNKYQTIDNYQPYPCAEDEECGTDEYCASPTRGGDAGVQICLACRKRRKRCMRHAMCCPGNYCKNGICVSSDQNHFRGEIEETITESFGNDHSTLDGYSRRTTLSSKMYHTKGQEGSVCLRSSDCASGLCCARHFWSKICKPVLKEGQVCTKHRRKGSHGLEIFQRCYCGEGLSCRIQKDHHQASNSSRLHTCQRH
Test [10] has as its system Inhibin beta A chain (activin A). Nature of the test: small molecules binding activin A – biochemical, small-molecule microarray, 635 nm fluorescence scan, primary screen (AID 1107).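 Also: mouse activin A protein probed at 4.33 µg/mL on printed slides; score merges bound-protein fluorescence near 667 nm with spot signal-to-noise.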 Particulars: INHBA, higher = more signal.
Test [11] has as its system Human papillomavirus type 1a protein E7 (residues 44-93). Nature of the test: small molecules binding HPV E7 44-93 – biochemical, small-molecule microarray, residues 44-93, 635 nm fluorescence, primary screen (AID 1108).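 Also: E7 fragment applied at 1 µg/mL in TBST for 1 h at 4 C; score combines spot fluorescence with its signal to noise ratio.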 Particulars: fluorescence 635 nm, higher = more signal.
The nature of test [12]: hepatitis C replication reporter changes, two-sided – Huh7 cells, luciferase reporter, HCV replication inhibitor project, primary screen (AID 1109).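 Also: huh7 hepatoma cells harbouring a luciferase neomycin HCV replicon reporter; luciferase luminescence as measure of HCV replicon replication; test concentration not given here.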 Particulars: Huh7 HCV replicon luciferase reporter, 48 h; higher = more signal.
Test [13] addresses Left-right determination factor 2 (Homo sapiens) (UniProt O00292). Kind of test: small molecules binding LEFTY2 protein – biochemical, small-molecule microarray, 635 nm fluorescence scan, primary screen (AID 1110). Particulars: higher = more signal.
Test [14] has as its target Calmodulin-1 (Homo sapiens) (UniProt P0DP23). Nature of the test: small molecules binding calmodulin-1 with EGTA – biochemical, small-molecule microarray, Cy5-labelled CALM1, profiling panel (AID 1111).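 Also: labelled calmodulin applied in Tris saline Tween buffer holding calcium plus EGTA and DTT.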 To be noted: Cy5-CALM1 binding fluorescence, higher = more signal.
Test [15] has the same target. Kind of test: small molecules binding Ca-loaded calmodulin-1 – biochemical, small-molecule microarray, Cy5-labelled CALM1, plus calcium, artefact control for SMM control-protein annotation, profiling panel (AID 1112).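 Also: score merges spot fluorescence with signal to noise from triplicate slides.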 To be noted: Cy5-CALM1 binding fluorescence, higher = more signal.
Test [16] is described as follows: probe aWnt5a binding to arrayed compounds – biochemical, biotinylated probe, 635/667 nm fluorescence, primary screen (AID 1113).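 Also: score merges 667 nm fluorescence intensity with signal-to-noise per printed feature.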 Particulars: small-molecule microarray, higher = more signal.
Test [17] in a line: probe aShh binding to arrayed compounds – biochemical, biotinylated probe, 635/667 nm fluorescence, primary screen (AID 1114).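 Also: probe is biotin-labelled aShh protein from a stem cell growth factor screen; measures binding of labelled protein to compounds printed on the slide; score merges feature fluorescence at 667 nm with signal-to-noise.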 To be noted: small-molecule microarray, higher = more signal.
A short description of test [18]: probe aNog binding to arrayed compounds – biochemical, biotinylated probe, 635/667 nm fluorescence, primary screen (AID 1115).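 Also: probe is biotinylated aNog protein used at 0.15 µg/mL for 1 h at 4 C; z-score combines 667 nm fluorescence of each spot with its signal to noise.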 To be noted: small-molecule microarray, higher = more signal.
Test [19] deals with Torsin-1A-interacting protein 1 (Homo sapiens) (UniProt Q5JTV8). Kind of test: compound microarray binding of lysate hLAP1 – cell lysate, small-molecule microarray, COS7 lysate, 635/667 nm fluorescence, primary screen (AID 1116). Particulars: 635 nm fluorescence, higher = more signal.
Torsin-1A-interacting protein 1 (Homo sapiens), sequence (Q5JTV8 whole entry, looked up): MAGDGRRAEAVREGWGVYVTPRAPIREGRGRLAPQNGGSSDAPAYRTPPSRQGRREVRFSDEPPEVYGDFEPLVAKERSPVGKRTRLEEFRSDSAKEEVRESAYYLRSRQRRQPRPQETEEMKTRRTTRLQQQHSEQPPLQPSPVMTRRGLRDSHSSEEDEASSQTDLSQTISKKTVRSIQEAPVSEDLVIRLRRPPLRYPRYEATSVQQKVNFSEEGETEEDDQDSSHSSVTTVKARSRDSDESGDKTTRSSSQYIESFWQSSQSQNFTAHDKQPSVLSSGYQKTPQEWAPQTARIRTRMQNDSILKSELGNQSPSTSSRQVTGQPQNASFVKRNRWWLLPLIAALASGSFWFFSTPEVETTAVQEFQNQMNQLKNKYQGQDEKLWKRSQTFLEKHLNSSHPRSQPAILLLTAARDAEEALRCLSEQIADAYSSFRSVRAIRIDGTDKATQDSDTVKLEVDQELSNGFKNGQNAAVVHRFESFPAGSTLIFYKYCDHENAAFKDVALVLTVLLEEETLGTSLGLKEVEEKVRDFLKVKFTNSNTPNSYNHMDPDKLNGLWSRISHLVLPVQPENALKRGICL
The target in test [20] is Alpha-bungarotoxin (Bungarus multicinctus) (UniProt P60615). Nature of the test: compounds binding labelled alpha-BTX control protein – biochemical, small-molecule microarray, Alexa647 label, 635/667 nm fluorescence, artefact control for SMM control protein annotation, profiling panel (AID 1117). To be noted: alpha-BTX-A647 binding fluorescence, higher = more signal.
Alpha-bungarotoxin (Bungarus multicinctus), sequence (P60615 whole entry, looked up): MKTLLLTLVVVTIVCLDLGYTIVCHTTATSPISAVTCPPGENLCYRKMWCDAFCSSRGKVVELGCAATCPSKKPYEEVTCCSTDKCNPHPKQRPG

Fibroblast growth factor 10 (Homo sapiens), sequence (O15520 whole entry, looked up): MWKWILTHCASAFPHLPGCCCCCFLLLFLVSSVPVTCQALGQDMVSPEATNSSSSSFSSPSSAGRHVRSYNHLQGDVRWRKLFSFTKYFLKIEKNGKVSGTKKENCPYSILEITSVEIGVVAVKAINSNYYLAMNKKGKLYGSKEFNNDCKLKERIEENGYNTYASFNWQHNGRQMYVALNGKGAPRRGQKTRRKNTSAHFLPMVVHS
Left-right determination factor 2 (Homo sapiens), sequence (O00292 whole entry, looked up): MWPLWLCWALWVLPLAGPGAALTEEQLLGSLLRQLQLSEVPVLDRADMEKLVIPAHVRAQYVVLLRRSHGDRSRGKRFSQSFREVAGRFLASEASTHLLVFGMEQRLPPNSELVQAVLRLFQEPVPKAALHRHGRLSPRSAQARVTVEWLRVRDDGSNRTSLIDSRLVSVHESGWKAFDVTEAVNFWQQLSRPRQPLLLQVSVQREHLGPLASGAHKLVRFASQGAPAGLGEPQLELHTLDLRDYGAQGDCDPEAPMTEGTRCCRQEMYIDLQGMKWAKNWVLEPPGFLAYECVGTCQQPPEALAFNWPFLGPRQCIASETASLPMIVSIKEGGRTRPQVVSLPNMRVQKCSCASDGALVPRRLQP
Epidermal growth factor receptor (Homo sapiens), sequence (P00533 whole entry, looked up): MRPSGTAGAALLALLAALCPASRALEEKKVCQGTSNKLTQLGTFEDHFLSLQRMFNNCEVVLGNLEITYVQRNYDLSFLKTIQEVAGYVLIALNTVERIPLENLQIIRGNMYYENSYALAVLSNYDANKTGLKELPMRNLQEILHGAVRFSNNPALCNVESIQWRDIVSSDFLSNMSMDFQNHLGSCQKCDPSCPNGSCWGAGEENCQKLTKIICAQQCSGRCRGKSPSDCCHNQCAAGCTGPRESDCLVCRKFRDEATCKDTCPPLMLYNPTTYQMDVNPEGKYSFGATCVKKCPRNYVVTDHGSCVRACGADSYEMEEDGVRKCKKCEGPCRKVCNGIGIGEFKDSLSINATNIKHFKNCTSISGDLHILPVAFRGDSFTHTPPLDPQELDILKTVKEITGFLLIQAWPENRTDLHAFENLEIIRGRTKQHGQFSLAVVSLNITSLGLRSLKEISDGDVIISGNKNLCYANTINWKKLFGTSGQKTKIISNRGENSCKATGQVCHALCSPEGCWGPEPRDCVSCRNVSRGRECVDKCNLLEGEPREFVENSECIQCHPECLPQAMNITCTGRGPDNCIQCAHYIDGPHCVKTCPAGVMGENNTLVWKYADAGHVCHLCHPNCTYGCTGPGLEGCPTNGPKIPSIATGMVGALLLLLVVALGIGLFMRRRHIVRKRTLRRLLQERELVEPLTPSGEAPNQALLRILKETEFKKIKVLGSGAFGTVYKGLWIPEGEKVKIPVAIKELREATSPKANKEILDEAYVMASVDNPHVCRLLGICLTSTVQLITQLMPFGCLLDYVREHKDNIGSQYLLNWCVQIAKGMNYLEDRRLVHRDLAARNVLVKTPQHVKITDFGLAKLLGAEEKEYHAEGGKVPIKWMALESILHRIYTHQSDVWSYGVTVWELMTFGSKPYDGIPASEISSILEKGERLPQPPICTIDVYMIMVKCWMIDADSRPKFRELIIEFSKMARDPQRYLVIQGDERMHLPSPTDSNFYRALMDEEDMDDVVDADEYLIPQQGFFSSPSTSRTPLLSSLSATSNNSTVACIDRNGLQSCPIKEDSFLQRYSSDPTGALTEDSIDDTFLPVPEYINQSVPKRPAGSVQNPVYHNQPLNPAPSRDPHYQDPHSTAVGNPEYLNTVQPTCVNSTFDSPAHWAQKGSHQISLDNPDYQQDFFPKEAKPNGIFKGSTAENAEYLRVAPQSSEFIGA

Consider `COc1ccc(C(O)C2C=CC3C(=O)N(c4ccccc4)C(=O)C3N2Nc2ccccc2F)cc1OCc1ccccc1` (stereo not given), for which the composite z-score in test [1] was 1.21; in test [2], 1.21; in test [3], 1.08; in [5], 0.771; in test [6], 0.693; in test [7], 0.0115. Further, the composite z-score is 0.711 in [8]; -0.633 in test [9]; 1.35 in test [10]; 1.4 in test [11]; -0.477 in [13]; 2.15 in test [14]. Moreover, the composite z-score was 0.983 in test [15]; 0.108 in [16]; 0.232 in test [17]; -0.115 in test [18]; 1.2 in test [19]; 1.55 in test [20]. The z-score in [4] was 0.249 (inactive); in test [12], -0.0689.
As for `CC1CC/C=C\[C@H]2OC34C=CCN(Cn5nnc6ccccc65)C(=O)[C@H]3N(C(CO)C(C)C)C(=O)[C@@H]4C2C(=O)O1` (stereo not given in full), the composite z-score was 0.868 in test [1]; -0.165 in test [2]; 0.547 in [3]; -0.103 in test [5]; -0.108 in test [6]; -0.675 in test [7]. Further, the composite z-score is -0.551 in [8]; -0.877 in [9]; 0.459 in [10]; 0.696 in test [11]; -1.19 in [13]; -0.195 in test [14]. Further, the composite z-score is -0.607 in [15]; -0.175 in test [16]; 0.0141 in [17]; 0.356 in test [18]; 0.64 in test [19]; 2.2 in [20]. In addition, the z-score was 0.209 (inactive) in test [4] and 0.238 in test [12].
Regarding `C=CC[C@]1(C(=O)NCCCOC)N=C(c2ccc(OCCCO)cc2)O[C@H]1c1ccccc1N=[N+]=[N-]`, the composite z-score is 1.65 in [1]; -0.188 in test [2]; 0.658 in test [3]; 1.44 in test [5]; 0.746 in test [6]; -0.223 in test [7]. Moreover, the composite z-score in test [8] is 0.348; in test [9] it was -0.516; in test [10] it was 1.29; in [11], 1.05; in test [13], -0.338; in test [14] it was 2.08. Further, the composite z-score in test [15] stood at 0.312; in [16] it was 0.191; in [17], 0.535; in test [18], 1.8; in [19], 1.47; in test [20] it was 0.928. The z-score is -0.885 (inactive) in test [4] and -0.682 in test [12].
In the case of `CCCC[C@H]1OB(O)C[C@H]2C1=C(COc1ccccc1)C[C@H]1C(=O)N(C)C(=O)[C@H]12`, the composite z-score was -0.328 in [1]; 0.0763 in test [2]; -0.442 in test [3]; 0.429 in [5]; -0.0785 in test [6]; 0.447 in [7]. For the same compound, the composite z-score was 0.43 in test [8]; 0.439 in test [9]; 0.741 in [10]; -0.121 in test [11]; 0.283 in test [13]; -0.515 in test [14]. The composite z-score in test [15] was -0.255; in test [16], 0.0438; in test [17], 0.0899; in [18], -0.106; in test [19] it was 0.101; in test [20] it was 0.0648. Further, the values for the z-score in test [4] and in [12] were 0.377 (inactive) and -0.271, respectively.
`O=C1NC(=O)C2C1C=CC(C(O)c1ccccc1)N2Nc1ccc(Cl)cc1Cl` (stereo not given): the composite z-score in test [1] is 1.62; in [2], 0.394; in test [3], 0.914; in test [5], 1.14; in test [6], 1.27; in test [7], 0.531. For the same compound, the composite z-score is 1.27 in test [8]; -0.0035 in test [9]; 0.705 in [10]; 1.39 in [11]; 0.628 in test [13]; 2.13 in test [14]. The composite z-score in [15] amounted to 1.09; in test [16], 0.17; in test [17] it was 0.412; in [18], 1.44; in [19], 1.98; in [20], 1.55. Moreover, the values for the z-score in test [4] and in [12] were -1.36 (inactive) and -1.25, respectively.
Turning to `O=C(NCc1ccccc1)[C@@]1(Cc2ccccc2)N=C(c2ccc(OCCCO)cc2)O[C@H]1c1ccccc1`, the composite z-score in test [1] was 0.652; in test [2], 1.15; in [3], 1.23; in test [5], 0.366; in [6], 0.3; in test [7], -0.47. In addition, the composite z-score in test [8] is 0.448; in test [9], -0.996; in [10], 0.425; in test [11] it was 1.11; in [13] it was -0.699; in test [14], 2.36. Moreover, the composite z-score in [15] was 1.09; in [16], 0.055; in test [17] it was -0.181; in test [18], 1.36; in test [19], 2.02; in [20], 1.1. Further, the z-score in [4] was 0.915 (inactive); in test [12] it was -2.57.
